# Measured values: the supplement of paper PMC3334620
# Over roughly 33,000 sequences, “E-score (-0.5 to 0.5)” has its median near -0.041; the highest 2% begin near 0.37. Only a selection was taken, and the highest values are over-represented in it overall.
# Molecular target: T1, Ecm22 (UniProt Q05958)
# T1 sequence: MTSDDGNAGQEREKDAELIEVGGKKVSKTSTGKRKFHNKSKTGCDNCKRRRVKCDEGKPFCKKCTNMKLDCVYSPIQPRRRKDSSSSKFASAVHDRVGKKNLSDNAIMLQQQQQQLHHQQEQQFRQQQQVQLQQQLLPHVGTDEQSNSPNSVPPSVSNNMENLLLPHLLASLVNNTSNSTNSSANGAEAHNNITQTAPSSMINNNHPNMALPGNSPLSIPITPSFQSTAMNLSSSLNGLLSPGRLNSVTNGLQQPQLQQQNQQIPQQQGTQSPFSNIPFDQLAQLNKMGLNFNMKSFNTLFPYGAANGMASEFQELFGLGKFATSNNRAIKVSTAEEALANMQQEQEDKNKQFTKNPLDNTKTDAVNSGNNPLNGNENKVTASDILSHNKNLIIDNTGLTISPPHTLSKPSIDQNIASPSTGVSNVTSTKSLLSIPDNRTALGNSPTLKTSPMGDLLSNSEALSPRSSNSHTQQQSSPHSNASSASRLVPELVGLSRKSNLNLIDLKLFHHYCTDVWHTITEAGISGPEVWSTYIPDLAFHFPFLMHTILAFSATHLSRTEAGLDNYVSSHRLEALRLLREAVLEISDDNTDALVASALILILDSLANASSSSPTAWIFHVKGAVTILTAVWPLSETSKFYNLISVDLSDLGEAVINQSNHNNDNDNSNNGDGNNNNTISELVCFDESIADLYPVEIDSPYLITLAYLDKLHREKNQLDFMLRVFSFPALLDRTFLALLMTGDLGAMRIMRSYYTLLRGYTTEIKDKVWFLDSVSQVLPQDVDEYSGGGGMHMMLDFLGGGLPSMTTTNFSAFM
# Test: PBM E-score (8-mer binding enrichment) (E-score (-0.5 to 0.5)); higher = stronger / more preferred TF binding
# Details: protein concentration: 200 nM; construct: GST-full length
# In short: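 Full-length yeast transcription factors or their DNA-binding domains, GST-tagged and expressed with PURExpress, were applied at about 100-200 nM to universal all-10-mer Agilent arrays. These arrays had been made double-stranded by primer extension on fresh or once-stripped slides. Detection used fluorescent anti-GST, normalisation used masliner, and E-scores for ungapped eight-base words pooled with reverse complements came from the Universal PBM Analysis Suite.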
row,Sequence,PBM E-score
1,ACGGGGCA,0.114
2,ATCATACA,0.0909
3,GAAAGATC,0.0489
4,ATCAAGGG,-0.149
5,ACCGATTG,0.115
6,AGCTCGTC,0.0121
7,AGGGGAAA,-0.223
8,CGCCGTTC,0.362
9,ACACGACG,0.251
10,AAAGCCTG,-0.228
11,CCTCGTGA,0.201
12,AACATCGT,0.264
13,CCGCTTAA,0.291
14,ACGACAAA,0.384
15,GGCTGAAA,-0.0667
16,ATCGAATA,0.138
17,ATATAAAC,0.212
18,GTAACGAA,0.306
19,ACGACAGG,0.339
20,TATCGTAA,0.363
21,CTACGAGA,0.385
22,TCGCACGA,0.183
23,GGACTGGA,-0.323
24,ACCTCTAG,-0.137
25,CTTCGTGA,0.209

row,Sequence,PBM E-score
1,GACCCGTA,0.24
2,ACGGTTAC,0.255
3,GCTCGCTA,0.31
4,CCGTACAG,0.388
5,GTGTCGCA,0.162
6,ATCGTTTG,0.414
7,CGCTAACA,0.0557
8,CGTTTCCC,0.261
9,AAGCGGCT,-0.0695
10,AAGCCATA,-0.0528
11,CCCGTAAC,0.189
12,CTGTATAC,0.207
13,AGGAGTTG,0.0179
14,CCTCGCAG,0.0132
15,ACCGGGCG,0.0784
16,ACGGTACC,0.206
17,ATGGAACC,-0.0738
18,ACGAGATC,0.433
19,ATGGAACA,-0.322
20,ACGAAGCG,0.317
21,CAAAACGA,0.278
22,TTCTTAAA,-0.107
23,TCGCTAAA,0.34
24,CCGTAACA,0.2
25,GTCATAGA,-0.115

row,Sequence,PBM E-score
1,CACGAGCC,0.143
2,ACAATGGA,-0.0436
3,CGTGGACC,-0.108
4,GCAGGTCC,0.0428
5,ACCGAAGG,0.107
6,CACGGACG,-0.0335
7,GGCCTCCC,-0.0791
8,CCTTTACG,0.329
9,TGTCGTAA,0.428
10,CCATACGA,0.462
11,GCGAACCA,0.146
12,ACCTGGCT,-0.059
13,CGTTTAGA,0.446
14,ACGAGCTA,0.39
15,GGCATTAC,-0.132
16,CGTTCAAA,0.361
17,ATCGTACC,0.479
18,CATTCGTC,0.112
19,GCTCGTCC,-0.109
20,CGTAATGC,0.162
21,GACGATGC,-0.0114
22,AACGACCC,0.386
23,ACGAGCCT,0.407
24,CACGATGA,0.19
25,GAGTTGAA,0.04

row,Sequence,PBM E-score
1,AACGAGCT,0.445
2,AGACGAAT,0.0921
3,CTTCTGTC,-0.199
4,AACGAGAA,0.424
5,ACCCGTCT,-0.0476
6,GCGAAGTA,0.112
7,GACGACAC,-0.0609
8,GTGTCGTA,0.445
9,CAAGATCG,0.122
10,AGATCCGG,-0.0497
11,AAGTCGTC,0.139
12,TCCGAGCA,0.236
13,ACTTTTAT,-0.217
14,CTGTTGCC,-0.265
15,GGTTCGAC,0.0422
16,AGGTACTG,-0.183
17,CCCCGTAC,0.377
18,AAGCTGGG,-0.271
19,CTCGTATC,0.478
20,GAGTCGTA,0.43
21,CCGGAGGA,-0.171
22,AACGAACG,0.437
23,ATACGAAA,0.463
24,GCTGTCTA,-0.0813
25,GCCGTATA,0.463

row,Sequence,PBM E-score
1,GACACCTC,0.148
2,ACACGGTC,-0.0081
3,CACGAGAG,0.0712
4,ACTCGTTC,0.466
5,CACGACTC,0.0577
6,ACGAGAAT,0.385
7,ACGGCCCG,0.208
8,ATCCGTAC,0.363
9,CGACCTCG,0.183
10,CCGTACCC,0.433
11,ACGACTCA,0.238
12,AGTTTAAG,-0.127
13,AGTACTTA,0.0475
14,AGCCGTAG,0.0779
15,AAAAAGGG,-0.092
16,GAACGACA,0.456
17,CCACGATC,0.0737
18,ACGATCAG,0.224
19,GCCGTAGC,0.163
20,ACGCTACG,0.382
21,GCAGTGCC,-0.179
22,GGTACTAC,0.0611
23,CCTAGCAG,-0.263
24,AAAACGTA,0.164
25,ACAACTCC,-0.151

row,Sequence,PBM E-score
1,CCATTCCA,-0.228
2,TCTGCTAA,-0.086
3,CATAAACA,-0.0236
4,CGCGTTTC,0.0578
5,AGCGTTCC,0.2
6,ATGTCGTA,0.446
7,ATGCACCA,-0.108
8,CGGGAACA,0.165
9,GCGAGCGA,0.31
10,CGGCACGA,0.176
11,AGGCTCTC,-0.162
12,AAAACGAA,0.277
13,CGAAGCAG,0.147
14,AATATACA,0.104
15,CCCGTTTA,0.433
16,GGCGCCCA,-0.0786
17,TCGTAGAA,0.384
18,GAACCTTC,-0.126
19,ATATACGG,0.441
20,GAACCCGC,0.0274
21,CCCGTCCG,-0.309
22,CATACGTC,0.0749
23,TCGCCCGA,-0.102
24,CTTTCGCA,0.00706
25,CTCTCTAA,-0.232

row,Sequence,PBM E-score
1,TGTATACA,0.0967
2,ACCCTCGT,0.449
3,CTACGAAA,0.302
4,AGAAACGG,0.272
5,CGGATCTA,0.0938
6,GTATAAAC,0.403
7,TCATCGGA,-0.0141
8,GACGGAGC,-0.0469
9,GCGTTTCA,-0.0209
10,ATGAGGTG,-0.127
11,CATGCAAC,0.0872
12,AAGTTCGT,0.319
13,TCCGTAGA,-0.0285
14,GTGAACTA,0.0738
15,TCAAACGA,0.452
16,AGATACGC,0.196
17,AAACCGTA,0.27
18,CCGACGAG,0.165
19,AACTAACG,0.141
20,ATTCATAC,0.161
21,GTTGACCA,-0.16
22,TAACGTGA,-0.142
